Experimental findings from PubChem BioAssay (NCI) are described below.

Structures are written as SMILES. This is part of a sample that, as a whole, favours compounds with a hit. Of some 83,000 tested, about 20% had one in any assay.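 Activity criterion: percent growth below 10, measured after cells in 96-well plates were exposed to a single compound concentration for 48 hours.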 Calls of active or inactive are those of the source.

This test concerns HL-60(TB) leukemia. As to the kind of experiment: NCI-60 one-dose screen, 48 h (100 = growth as untreated, 0 = no growth, -100 = all killed). The note with it: 10 µM unless noted.
Consider `C#CCOc1ccc2ncnc(N3CCC(NC(=O)CCl)CC3)c2c1`, for which the growth was 68.8% [8.25 µM] (inactive).
The same measure for `O=C(O)c1ccc2cccnc2c1O`: -20.5% (active); for `CCOC(=O)c1nn(C2CCCCO2)c2ccc(NC(=O)Cn3nnc4ccccc43)cc12` (stereo not given): 98.8% (inactive); for `CCCCSCC(=O)c1ccccc1`: 63.4% (inactive).
For the compound `COc1cc2nc(Nc3cccc(F)c3)nc(Nc3cc(C)[nH]n3)c2cc1OC`, the growth was -54% [20 µM] (active).
The same measure for `CNC(=O)c1cc(Oc2ccc(NC(=O)Nc3ccc(Cl)c(C(F)(F)F)c3)c(F)c2)ccn1`: -17.4% (active).
In the case of `C=C(C)[C@@H]1CC[C@]2(C(=O)OC)CC[C@]3(C)[C@H](CC[C@@H]4[C@@](C)(CCc5nn[nH]n5)[C@H](C(=C)C)CC[C@]43C)[C@@H]12` it was -11% [100 µM] (active); in that of `CC(Br)C(O)c1cc2c(cc1Br)OCO2` (stereo not given), 105% (inactive); in that of `CCOC(=O)c1ccc2c(c1)[n+](=O)c(C(C)=O)c(C(F)(F)F)n2[O-]`, -65.9% (active).
As for `O=C1C=CC(=CC=C2C=CN(CCCCCCCCCCCO)C=C2)C=C1`, the growth was 4.05% (active).
In the case of `Oc1cccc2oc(=S)[nH]c12` it was 121% (inactive); in that of `C=CCSc1nnc(-c2ccc(C(C)(C)C)cc2)n1-c1cccc(C(F)(F)F)c1`, 5.96% (active).
In the case of `Nc1nc(NC(=O)Nc2ccc(C(=O)O)cc2)nn1-c1ccc(S(N)(=O)=O)cc1` it was 102% (inactive); in that of `CN1C(=O)C(=Cc2coc3ccc(Br)cc3c2=O)C(=O)N(C)C1=O`, 111% (inactive); in that of `O=C(CC(C(=O)c1ccccc1)N1CCN(Cc2ccccc2)CC1)c1ccccc1` (stereo not given), 28.5% (inactive).
Consider `CCN(CC)CC(O)CNc1c2ccc(Cl)cc2nc2ccc(OC)cc12` (stereo not given), for which the growth was -0.864% (active).
As to `O=C1O[C@@H](c2ccccc2Cl)[C@@H]2c3cc4c(cc3CCN12)OCO4`, the growth is 92.1% (inactive).
As for `COc1ccc(C2CC(=O)c3c(O)c(OC)c(OC)c(OC)c3O2)cc1O` (stereo not given), the growth was -4.32% (active).
The same measure for `CCOc1nc(-c2ccccc2)cc2c(O)c(C(=O)N/N=C/c3ccc(OC)cc3)[nH]c(=O)c12`: 65.1% (inactive); for `NS(=O)(=O)c1ccccc1NC(=O)Nc1nc2ccccc2s1`: 102% (inactive); for `O=C(/C=C/c1ccc([N+](=O)[O-])cc1)c1ccc2c3c(cccc13)CC2`: 14.4% (inactive).
In the case of `C=C1C(=O)O[C@H]2[C@H]1CC/C(COC(=O)NCc1c[nH]c3ccc(F)cc13)=C\CC[C@@]1(C)O[C@@H]21` it was -32.4% (active); in that of `CCOC(=O)/C(=C/c1ccc([N+](=O)[O-])cc1)C(=O)c1ccccc1`, -20.8% (active).
The same measure for `CC12CCCC(CC(=O)c3[nH]c4ccccc4c31)C2` (stereo not given): -0.598% (active); for `COC(=O)CCC1=C(CC(=O)OC)C(C)=N/C1=C\c1[nH]c(-c2ccc[nH]2)cc1OC`: 44.2% (inactive); for `COc1ccc(-c2n[nH]c(=O)c3nc(NC(=S)Nc4ccc(Oc5ccccc5)cc4)sc23)cc1`: 92.9% (inactive).
`Nc1c(C(=O)Nc2cccc3c2OCCO3)sc2nc3c(cc12)C(=O)CCC3`: the growth was 12.4% (inactive).
For `COc1ccc(/C=C(\C#N)n2nnc3c(F)cccc32)cc1`, the growth was -5.39% (active).
As for `COc1ccc(-c2cscc2N)cc1`, the growth is 18.7% [100 µM] (inactive).
Turning to `O=C(Nc1ccc(OCc2nnc(-c3ccc(Cl)cc3)o2)c(F)c1)Nc1ccc(Cl)c(Cl)c1`, the growth was 95.5% (inactive).
The same measure for `Cc1cc(C)n(Nc2nc3ccccc3[nH]c2=O)c(=O)c1C#N`: 102% (inactive); for `O=C(Cc1nc2ccc([N+](=O)[O-])cc2nc1CC(=O)c1cccnc1)c1cccnc1`: 67.5% (inactive).
Turning to `COc1ccc(C(=O)N/N=C/c2cc(C(F)(F)F)ccc2Cl)cc1`, the growth was 100% (inactive).
Turning to `C#CCN1C(=O)/C(=c2\sc3n(c2=O)NC2C(N=3)N(CC)C(=O)N2CC)c2ccccc21` (stereo not given), the growth was -34.3% (active).
As for `CN1CCN(Cn2nc(-c3cc(Cl)cc(Cl)c3Cl)oc2=S)CC1`, the growth was 82% (inactive).
The same measure for `Cn1cc(-c2nn3cc(-c4ccccc4)nc3s2)c2ccccc21`: 84.8% (inactive).
The same measure for `Clc1ccc(-c2cnc3nonc3n2)s1`: 29% (inactive); for `COC(=O)c1c2c(c(C)[n+]([O-])c1C)C(=O)C=C(NCc1ccccc1)C2=O`: -31.4% (active).
In the case of `O=C(CCl)N1c2ccccc2Sc2ccc3ccccc3c21` it was -44.1% (active).
Turning to `COc1ccc2c(c1)O/C(=C\c1cccc(OCC(=O)Nc3nc(C)c(C)s3)c1)C2=O`, the growth is -77.3% (active).
